# Screening data from PubChem BioAssay.
# This is a sample that favours compounds with a hit; in the whole collection about 1.9% have one here.
# Menin-MLL FL inh = menin-MLL binding inhibition, fluorescein peptide; Fluorescence polarization, fluorescein-MLL peptide displacement from menin; FP activity change, % at 61.4 µM; 290,000 tested, under 10 active; AID 1766; active means well fitted curve in the direction sought with a large enough effect in the polarisation, not every such curve was filed as active; inconclusive means small, poorly fitted or top-dose-only effect, or effect the other way, or a change in a side signal; inactive means no such curve, though single readings can be large or run the other way; the % refers to the polarisation
# Menin-MLL TR inh = displaces Texas Red mutant MLL peptide from human menin | hit rate 0.23% among 270,000 | Menin + Texas Red MLL mutant peptide, fluorescence polarization | Potency, µM (highest dose often 61.6 µM), most hits filed as inhibitors | O00255 | AID 1768; active means well fitted inhibition curve with a large enough effect in the polarisation, with a control signal flat, not every such curve was filed as active; inconclusive means small, poorly fitted or top-dose-only effect, or effect the other way, or a change in a side signal; inactive means no such curve, though single readings can be large or run the other way; the % refers to the polarisation
# Target sequence (O00255 whole entry, looked up): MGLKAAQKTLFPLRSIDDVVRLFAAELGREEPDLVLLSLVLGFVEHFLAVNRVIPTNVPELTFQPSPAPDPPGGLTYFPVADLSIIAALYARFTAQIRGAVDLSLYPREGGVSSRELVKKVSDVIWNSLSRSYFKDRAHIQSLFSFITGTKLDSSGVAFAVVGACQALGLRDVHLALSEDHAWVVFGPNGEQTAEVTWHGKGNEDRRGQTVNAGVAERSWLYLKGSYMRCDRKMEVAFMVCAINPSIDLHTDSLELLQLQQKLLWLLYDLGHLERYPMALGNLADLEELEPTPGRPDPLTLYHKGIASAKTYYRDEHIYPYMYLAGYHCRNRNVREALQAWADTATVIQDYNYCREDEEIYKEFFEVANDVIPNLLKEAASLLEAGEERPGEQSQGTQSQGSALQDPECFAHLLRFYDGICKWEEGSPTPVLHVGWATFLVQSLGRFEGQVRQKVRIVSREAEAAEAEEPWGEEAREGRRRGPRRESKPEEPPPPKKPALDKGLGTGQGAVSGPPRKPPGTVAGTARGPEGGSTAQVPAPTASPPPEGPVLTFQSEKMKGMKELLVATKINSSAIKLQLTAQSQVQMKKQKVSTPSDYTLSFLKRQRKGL
# MLL CXXC-DNA inh = inhibitors of human MLL CXXC domain-DNA interaction; MLL-CXXC / FITC-HOXA9 DNA fluorescence polarization; Q03164; hit rate 0.037% among 290,000; Potency, µM (titrated, usually from 115 µM), most hits filed as inhibitors; AID 2662; active means well fitted inhibition curve with a large enough effect in the polarisation, with a control signal flat, not every such curve was filed as active; inconclusive means small, poorly fitted or top-dose-only effect, or effect the other way, or a change in a side signal; inactive means no such curve, though single readings can be large or run the other way; the % refers to the polarisation
#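 Steps: dispense CXXC domain solution (7 uM) → pin compounds or unlabeled HOX-A9 DNA control → 5 min ambient → add FLSN-HOX-A9 solution (50 nM) → spin → 30 min ambient → fluorescence polarization. Tris pH 7.5/NaCl/DTT/BSA buffer.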
# Epigenetic derep = derepresses silenced GFP reporter in murine cells. Potency, µM (highest dose often 53.9 µM), usual class: activators. hit rate 0.2% among 280,000. murine LDR cells, GFP reporter derepression, 30 h; active means well fitted activation curve with a large enough effect; inconclusive means small, poorly fitted or top-dose-only effect; further: nearly all actives have a fitted effect of over 60% in size
#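 Murine LDR cells carrying a silenced, genomically integrated CMV-driven GFP reporter were exposed to compound for 30 hours at 37 C. After PBS washes, GFP-positive cells (20–120 um objects) were counted by laser-scanning microplate cytometry.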
# PINK1 expr mod = changes PINK1 expression | Potency, µM (doses to about 76.6 µM), most hits filed as activators | PINK1 immunofluorescence, high-content cytometry, 24 h | AID 624263 | hit rate 0.2% among 410,000; active means well fitted activation curve with a large enough effect; inconclusive means small, poorly fitted or top-dose-only effect; cell line not stated here; further: nearly all actives have a fitted effect of over 65% in size
#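 PINK1 protein level read as immunofluorescence by microplate cytometer in a fixed, stained stable cell line after 24 h exposure to five compound concentrations, with CCCP as control.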
# ClpP mod = qHTS Assay for Activators of ClpP; Potency, µM (highest dose often 57.5 µM); AID 651965, 2013; hit rate 1.9% among 340,000; purified B. subtilis ClpP, FRET peptide cleavage, 20 min; ATP-dependent Clp protease proteolytic subunit (Bacillus subtilis (strain 168)), P80244; active means well fitted falling curve with a large enough effect; inconclusive means small, poorly fitted or top-dose-only effect; inactive means no such curve, though single readings can be large or run the other way; further: the source files actives as falling curves though it sought activators and does not explain the sign; nearly all actives have a fitted effect of over 65% in size
#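 FRET quenching reversal measured ClpP activation: 10 microg/mL B. subtilis ClpP at pH 8 with the FRET-FV decapeptide, read at 430 nm after 320 nm excitation. The 20-min minus 0-min signal was scaled between DMSO/no-enzyme wells and ADEP (5.8 microM final).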
# A number is an active result; . = inactive; ? = inconclusive; / = no result given; ! = not confirmed by another sample.
SMILES,Menin-MLL FL inh,Menin-MLL TR inh,MLL CXXC-DNA inh,Epigenetic derep,PINK1 expr mod,ClpP mod
COc1ccc2c(c1)c(=O)oc1cc(OCC(=O)NC3CCCCC3)ccc12,.,.,.,.,.,8.91µM
CCCCCCCCCC[n+]1ccc(/C=C/c2c[nH]c3ccccc23)cc1,/,/,/,/,/,.
Cc1ccc(-n2ncc3c(N(CCO)Cc4ccccc4)ncnc32)cc1,/,/,/,.,.,?
COc1ccc2nc(Nc3ccc4c(c3)OCO4)sc2c1,.,?,.,.,.,.
Cn1nc(C(F)(F)F)c(C#N)c1N1CCN(c2ccc(F)cc2)CC1,.,.,.,.,.,14.1µM
SCc1nc2ccccc2[nH]1,/,/,/,/,.,.
Nc1c(C(=O)NCc2ccccc2)sc2nc(N3CCOCC3)c3c(c12)CCCC3,.,.,.,.,.,25µM
CCOc1ccc2oc(C(=O)OCC(=O)NC(=O)NC3CCCC3)c(C)c2c1,.,.,.,.,.,22µM
COc1ccc(OC)c(/C=C/C(=O)N(C)CC(=O)Nc2ccc(N3CCOCC3)cc2)c1,/,/,/,/,.,28µM
CC[C@H](C)[C@H](NC(=O)[C@H](CCC(=O)O)NC(=O)[C@H](C)NC(=O)[C@@H](NC(=O)[C@H](Cc1cnc[nH]1)NC(=O)[C@@H](NC(=O)[C@H](CCC(=O)O)NC(=O)[C@H](C)NC(=O)[C@@H](NC(=O)[C@H](CC(C)C)NC(=O)[C@H](Cc1cnc[nH]1)NC(=O)[C@H](Cc1cnc[nH]1)NC(=O)[C@H](CC(C)C)NC(=O)[C@H](Cc1c[nH]c2ccccc12)NC(=O)[C@H](Cc1ccccc1)NC(=O)[C@H](CCCNC(=N)N)NC(=O)[C@H](CCCNC(=N)N)NC(=O)[C@H](CCCNC(=N)N)NC(=O)[C@H](CC(C)C)NC(=O)[C@H](CC(=O)O)NC(=O)[C@H](CCC(N)=O)NC(=O)[C@@H](NC(=O)[C@H](CO)NC(=O)[C@H](CCCCN)NC(=O)CNC(=O)[C@H](CCCCN)NC(=O)[C@H](CC(=O)O)NC(=O)[C@H](Cc1cnc[nH]1)NC(=O)[C@H](CC(C)C)NC(=O)[C@H](CC(C)C)NC(=O)[C@H](CCC(N)=O)NC(=O)[C@@H](NC(=O)[C@H](CCC(=O)O)NC(=O)[C@H](CO)NC(=O)[C@@H](NC(=O)[C@H](C)N)C(C)C)[C@@H](C)CC)[C@@H](C)CC)[C@@H](C)CC)[C@@H](C)CC)[C@@H](C)O)C(=O)O,.,.,/,/,/,/
O=C(C[n+]1cccc2cc(Cl)ccc21)c1ccc2c(c1)CCCC2,/,/,/,/,.,.
N=c1c(C(=O)NCc2ccco2)cc2c(=O)n3ccccc3nc2n1Cc1ccccc1,.,.,.,.,.,17.8µM
O=C(NCCc1cccs1)c1ccc(Cn2c(SCc3ccccc3)nc3cccnc32)cc1,/,/,/,.,.,.
C[C@@H]1CN(Cc2ccc3c(c2)CN(C(=O)CCc2nc4ccc(F)cc4[nH]2)CCO3)C[C@H](C)O1,/,/,/,/,.,/
CC(C)CCNC(=O)C1CCN(S(=O)(=O)c2ccc(-n3cnnn3)cc2)CC1,.,.,.,/,.,31.6µM
COc1ccc(C2Nc3ccccc3C(=O)N2c2ccccc2)cc1COc1ccccn1 (configuration not stated),.,.,.,.,/,28µM
O=C(O)C(SC(C(=O)O)c1ccccc1)c1ccccc1 (configuration not stated),/,/,/,/,.,28µM
c1ccc(-c2cc3ncc4c(n3n2)-c2ccccc2OC4)cc1,/,/,/,.,.,.
c1ccc2c(c1)Cc1ccccc1O2,/,/,/,/,.,.
CCOC(=O)c1sc2nc(C)nc(NCc3ccc(F)cc3)c2c1C,.,.,.,/,.,/
COc1ccc(CN2CCCC(n3cc(C(=O)NC4CCCC4)nn3)C2)c2ccccc12 (configuration not stated),/,/,/,/,.,/
CC1=CC(C)(C)Nc2ccc(C)cc21,.,.,.,.,.,32µM
O=C(c1cnsn1)N1CCOc2ccc(C(O)C(c3ccccc3)c3ccccc3)cc2C1 (configuration not stated),/,/,/,/,.,/
Cc1c(C)c2ccc(O[C@@H]3O[C@H](CO)[C@@H](O)[C@H](O)[C@H]3O)c(C)c2oc1=O,.,.,.,/,.,.
Cc1noc(Cn2c(=O)c3cc4c(cc3n(CC(=O)Nc3ccc(C(C)C)cc3)c2=O)OCO4)n1,/,/,/,.,.,35µM
SMILES,Menin-MLL FL inh,Menin-MLL TR inh,MLL CXXC-DNA inh,Epigenetic derep,PINK1 expr mod,ClpP mod
Cc1ccc(-c2ccc(CCC(=O)O)n2Cc2ccco2)cc1,.,.,.,.,.,31.6µM
COc1ccc(-c2c(O)c3cc(O)cc(O)c3oc2=O)cc1,.,?,/,/,/,/
Cc1c(NC(=O)COC(=O)c2ccc[nH]c2=O)c(=O)n(-c2ccccc2)n1C,.,.,.,.,.,18µM
N#CC1(NC(=O)COc2ccc3ccc(=O)oc3c2)CCCCC1,/,/,/,/,.,35.5µM
CCc1cc(C(=O)NCc2c(C)ncc3c2CCN(C(=O)C2=CCCC2)C3)no1,/,/,/,/,.,/
CC(C)NC(=O)COc1ccc2c(c1)C(=O)CC(C)(C)O2,.,.,.,.,.,.
Nc1nc(-c2ccc(Cl)cc2)cc(C(F)(F)F)n1,.,.,.,.,.,.
O=C1c2ccccc2NC(c2ccc(O)cc2)N1Cc1ccco1 (configuration not stated),.,.,.,.,.,31.6µM!
Cc1ccccc1C(=O)N1CC(=O)Nc2ccc(F)cc2C1c1ccc(F)cc1 (configuration not stated),.,?,.,/,.,31.6µM
CC(=O)Nc1ccc(NC(=O)CSc2nccn2Cc2ccc3c(c2)OCO3)cc1,/,/,/,.,.,.
COc1ccc(-c2[nH]c(-c3ccc(C)cc3)nc2SCC(=O)NCC2CCCO2)cc1 (configuration not stated),/,/,/,.,.,?
Cc1c(Cl)cccc1-c1ccc(/C=C(\C#N)c2nc3ccccc3[nH]2)o1,/,/,/,?,.,.
CC1C2(C)OC(=N)C(C#N)(C(C)O2)C1(C#N)C#N (configuration not stated),?,/,?,.,.,/
COCCNC(=O)c1nn(-c2ccc(Cl)cc2)nc1CO,/,/,/,.,.,14.1µM
O=c1cc(-c2ccccc2)c2ccc(O)c(CN3CCCCC3)c2o1,.,.,.,.,.,.
C=CCNc1oc(-c2ccc(OCC)cc2)nc1C#N,.,.,.,.,?,0.79µM
COc1ccc(NC(=O)Cc2nnc(SCC(=O)Nc3cc(C)ccc3OC)n2C)cc1,.,.,.,.,.,25µM
N#C/C(=C\c1ccc(N2CCOCC2)o1)c1ccccc1,?,?,.,11µM,/,.
Cc1nc(Cl)sc1C(=O)Nc1ccccc1,.,.,.,.,.,.
CC1CCN(c2nc(-c3ccccc3)cc(C(F)(F)F)n2)CC1,.,.,.,.,.,?
COc1ccc2cc3c(N)nn(C(=O)c4ccc(Cl)c([N+](=O)[O-])c4)c3nc2c1,.,.,.,.,.,.
CCOC(=O)c1ccc(N=C2SC(C(=O)Nc3ccccc3)CC(=O)N2C)cc1 (configuration not stated),/,/,/,.,.,.
COC(=O)CCC(=O)OC1(C)C(=O)C2=COC(c3ccc(OC)cc3)=CC2=C(Br)C1=O (configuration not stated),.,.,.,.,.,.
CCc1ccc2occ(CC(=O)Nc3c(C(=O)Nc4ccc(Cl)cc4)oc4ccccc34)c2c1,/,/,/,.,.,16µM
COc1ccc(N=C2C(=S)N(c3ccc(OC)cc3)C(=NS(=O)(=O)c3ccccc3)N2c2ccccc2)cc1,/,/,/,/,.,28µM
O=C(O)c1ccc(COc2ccc3c4c(c(=O)oc3c2)CCC4)o1,.,.,.,.,.,2.5µM
